Drawing on PubChem BioAssay (NCI), this text covers growth for 39 molecules.

Compounds without any hit were thinned out: in the full panel of roughly 83,000, 20% have a hit.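 Method: cells in 96-well plates; compound added at one concentration; 48 h incubation; percent growth measured; values under 10 scored active.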 Values without a mark were called inactive. Activity calls are given as the source filed them.

In the first test the test system is SK-OV-3 ovarian. As to the kind of experiment: NCI-60 one-dose screen, 48 h (100 = growth as untreated, 0 = no growth, -100 = all killed). The settings on record: 10 µM unless noted.
As to `Nc1nc(N)c2c(n1)NC1(C=C(O)c3ccccc31)C1=C(N2)c2ccccc2C1=O` (stereo not drawn), the growth was 121%.
Still for that read-out and setting: then `COc1ccc(CCN2C(=O)/C(=C/c3ccc(C4Oc5ccccc5C5CC(c6cccc(OC)c6)=NN54)cc3)SC2=S)cc1` (stereo not drawn), with 97.7%.
Same read-out and setting: then `O=C(Nc1ccc(N2CCNCC2)cc1)c1[nH]ncc1Nc1cc(Oc2ccccc2)ncn1`, with 19.4%; and `O=C(CCc1nnc2sc(Cc3ccccc3Cl)nn12)c1nc2ncccc2[nH]1`, with 108%.
The same measure, in the same setting: the same measure for `O=NN(Cc1cccnc1)C(=O)NC1CCCCC1`: 113%; for `CN(C)/C=C1\SC(=Nc2ccc(Cl)cc2)NC1=O`: 104%.
For `CCOC(=O)c1cc2c(n1Cc1ccccc1)-c1oncc1CCC2`, the growth is 87.1%.
Turning to `O=C(c1ccccc1)N(C(=S)NCCc1ccc(Cl)cc1)c1ccccc1`, the growth was 114%.
The same measure, in the same setting: then `COc1cccc(/C=C/C(=O)c2c(C)nc3ccccc3c2/C=C/c2ccccc2)c1OC`, with 89.8%.
On the same count and under the same terms, the same measure for `CCOC(=O)c1cc2c(n1Cc1cccc(OC)c1)-c1oncc1CCC2`: 20.7%; for `COc1ccc(OC)c(NC(=O)/C(C#N)=C/c2ccco2)c1`: 88.2%; for `CCc1ccc(CNCC(O)c2ccccc2)cc1` (stereo not drawn): 90.6%.
On the same count and under the same terms, the same measure for `CC/C=C\C[C@H](O)C/C=C1/C(=O)C=C[C@@H]1C/C=C\CCCC(=O)OCCS(=O)(=O)c1ccccc1`: 104%.
For `O=C1c2cc(Br)ccc2Oc2cc([N+](=O)[O-])ccc2N1c1ccc(I)cc1F`, the growth is 115%.
On the same count and under the same terms, the same measure for `COc1ccc(/C=C/C(=O)c2c(C)nc3ccccc3c2/C=C/c2ccccc2)cc1O`: 71.7%.
On the same count and under the same terms, the same measure for `COc1ccc(-c2nc(N3CCN(C(=O)C4CCCCC4)CC3)c3c4c(sc3n2)CCCC4)cc1`: 81%.
Regarding `O=c1oc2ccc(F)cc2c(=O)n1-c1ccc(Cl)cc1F`, the growth was -11.5% (active).
`COc1cc(C(=O)Nc2ccc(-c3nc4ccccc4[nH]3)cc2)cc(OC)c1OC`: the growth is 56.1%.
With `O=c1oc2ccc(Cl)cc2c(=O)n1-c1ccc(I)cc1F`, the growth is 7.52% (active).
On to `CCC1=C[C@@H]2CN(C1)Cc1c([nH]c3ccccc13)[C@@](C(=O)OC)(c1cc3c(cc1OC)N(C)[C@H]1[C@@](O)(C(=O)OC)[C@H](OC(C)=O)[C@]4(CC)[C@@H]5C[C@@H]5CN5CC[C@]31[C@@H]54)C2`, for which the growth was -24% (active).
Same read-out and setting: the same measure for `O=c1oc2ccc(F)cc2c(=O)n1-c1ccc(I)cc1F`: -4.12% (active).
The same measure, in the same setting: then `COc1ccc(C2C3=C(COC3=O)N(CCO)c3cc4c(cc32)CCC4)cc1OC` (stereo not drawn), with 24.8%.
Still for that read-out and setting: then `O=c1oc2ccc(I)cc2c(=O)n1-c1ccc(Cl)cc1F`, with -1.52% (active).
On to `O=C1OC(c2ccccc2)(c2ccccc2)c2ccsc21`, for which the growth was 102%.
Regarding `O=c1oc2ccc(-c3ccc(F)cc3F)cc2c(=O)n1-c1cccc(C(F)(F)F)c1`, the growth was -9.56% (active).
On the same count and under the same terms, the same measure for `Cn1nc(C(C)(C)C)cc1NC(=O)Cc1ccc(/C=C2\C(=O)Nc3ccccc32)cc1`: 60.7%.
Still for that read-out and setting: the same measure for `Cc1ccc(Nc2nc(N)c3ccccc3n2)cc1Cl`: 80.4%; for `O=C(c1ccccc1)N(CCc1ccc(Cl)cc1)C(=S)N(C(=O)c1ccccc1)c1ccccc1`: 120%; for `O=C(COc1cc(O)c2c(=O)cc(-c3ccccc3)oc2c1)Nc1ccccc1`: 107%.
On to `O=C1c2cc(I)ccc2Oc2cc([N+](=O)[O-])ccc2N1c1ccc(Cl)cc1F`, for which the growth was 96.1%.
The same measure, in the same setting: then `Nc1ccc(-c2nn3c(CCC(=O)c4nc5ncccc5[nH]4)nnc3s2)c(O)c1`, with 91.4%; and `COc1c(B(O)O)cccc1-c1nc2ccc3[nH]ncc3c2c2c1C1CCC2C1` (stereo not drawn), with 39.8%.
As for `Oc1c(CN2CCN(c3ccccc3F)CC2)cc(Br)c2cccnc12`, the growth is -8.19% (active).
With `O=C(Nc1ccc(F)cc1F)c1cc(Br)ccc1O`, the growth is -21.8% (active).
On the same count and under the same terms, the same measure for `O=C(Nc1ccc(N2CCNCC2)cn1)c1[nH]ncc1Nc1ncnc2sccc12`: 70.4%; for `O=C1c2ccc3c4c(ccc(c24)C(=O)N1CCCCO)C(=O)N(CCCCO)C3=O`: 85.1%.
On the same count and under the same terms, then `CC[C@]1(O)C[C@@H]2CN(CCc3c([nH]c4ccccc34)[C@@](C(=O)OC)(c3cc4c(cc3OC)N(C)[C@H]3[C@@](O)(C(=O)OC)[C@H](OC(=O)CCCBr)[C@]5(CC)C=CCN6CC[C@]43[C@@H]65)C2)C1`, with 30.8%; and `Nc1ncnc(N)c1NC(=O)c1ccc(OCc2ccccc2)cc1`, with 102%; and `O=c1oc2ccc(Cl)cc2c(=O)n1-c1ccc(F)cc1F`, with -7.81% (active).

In another test the test system is IGROV1 ovarian. The test is described as above. Particulars: 10 µM unless noted.
`Nc1nc(N)c2c(n1)NC1(C=C(O)c3ccccc31)C1=C(N2)c2ccccc2C1=O` (stereo not drawn): the growth is 92.3%.
As to `COc1ccc(CCN2C(=O)/C(=C/c3ccc(C4Oc5ccccc5C5CC(c6cccc(OC)c6)=NN54)cc3)SC2=S)cc1` (stereo not drawn), the growth is 104%.
Same read-out and setting: the same measure for `O=C(Nc1ccc(N2CCNCC2)cc1)c1[nH]ncc1Nc1cc(Oc2ccccc2)ncn1`: 19.7%.
Take `O=C(CCc1nnc2sc(Cc3ccccc3Cl)nn12)c1nc2ncccc2[nH]1`: the growth is 79.6%.
Still for that read-out and setting: then `O=NN(Cc1cccnc1)C(=O)NC1CCCCC1`, with 113%; and `CN(C)/C=C1\SC(=Nc2ccc(Cl)cc2)NC1=O`, with 102%; and `CCOC(=O)c1cc2c(n1Cc1ccccc1)-c1oncc1CCC2`, with 58%.
On the same count and under the same terms, the same measure for `O=C(c1ccccc1)N(C(=S)NCCc1ccc(Cl)cc1)c1ccccc1`: 102%.
As to `COc1cccc(/C=C/C(=O)c2c(C)nc3ccccc3c2/C=C/c2ccccc2)c1OC`, the growth was 20.9%.
Still for that read-out and setting: the same measure for `CCOC(=O)c1cc2c(n1Cc1cccc(OC)c1)-c1oncc1CCC2`: 7.29% (active).
On to `COc1ccc(OC)c(NC(=O)/C(C#N)=C/c2ccco2)c1`, for which the growth is 92.7%.
For `CCc1ccc(CNCC(O)c2ccccc2)cc1` (stereo not drawn), the growth was 41.1%.
For the molecule `CC/C=C\C[C@H](O)C/C=C1/C(=O)C=C[C@@H]1C/C=C\CCCC(=O)OCCS(=O)(=O)c1ccccc1`, the growth was 100%.
With `O=C1c2cc(Br)ccc2Oc2cc([N+](=O)[O-])ccc2N1c1ccc(I)cc1F`, the growth is 97.9%.
Still for that read-out and setting: the same measure for `COc1ccc(/C=C/C(=O)c2c(C)nc3ccccc3c2/C=C/c2ccccc2)cc1O`: 34.7%.
For the molecule `COc1ccc(-c2nc(N3CCN(C(=O)C4CCCCC4)CC3)c3c4c(sc3n2)CCCC4)cc1`, the growth is 33.7%.
With `O=c1oc2ccc(F)cc2c(=O)n1-c1ccc(Cl)cc1F`, the growth is 18.9%.
On the same count and under the same terms, then `COc1cc(C(=O)Nc2ccc(-c3nc4ccccc4[nH]3)cc2)cc(OC)c1OC`, with 46.8%; and `O=c1oc2ccc(Cl)cc2c(=O)n1-c1ccc(I)cc1F`, with 14.9%.
On the same count and under the same terms, the same measure for `CCC1=C[C@@H]2CN(C1)Cc1c([nH]c3ccccc13)[C@@](C(=O)OC)(c1cc3c(cc1OC)N(C)[C@H]1[C@@](O)(C(=O)OC)[C@H](OC(C)=O)[C@]4(CC)[C@@H]5C[C@@H]5CN5CC[C@]31[C@@H]54)C2`: 1.74% (active).
Same read-out and setting: the same measure for `O=c1oc2ccc(F)cc2c(=O)n1-c1ccc(I)cc1F`: 17.2%; for `COc1ccc(C2C3=C(COC3=O)N(CCO)c3cc4c(cc32)CCC4)cc1OC` (stereo not drawn): 24.2%.
`O=c1oc2ccc(I)cc2c(=O)n1-c1ccc(Cl)cc1F`: the growth was 18.7%.
On to `O=C1OC(c2ccccc2)(c2ccccc2)c2ccsc21`, for which the growth is 107%.
Same read-out and setting: then `O=c1oc2ccc(-c3ccc(F)cc3F)cc2c(=O)n1-c1cccc(C(F)(F)F)c1`, with 20.5%.
Same read-out and setting: the same measure for `Cn1nc(C(C)(C)C)cc1NC(=O)Cc1ccc(/C=C2\C(=O)Nc3ccccc32)cc1`: 59%.
The same measure, in the same setting: the same measure for `Cc1ccc(Nc2nc(N)c3ccccc3n2)cc1Cl`: 57.3%; for `O=C(c1ccccc1)N(CCc1ccc(Cl)cc1)C(=S)N(C(=O)c1ccccc1)c1ccccc1`: 116%.
As for `O=C(COc1cc(O)c2c(=O)cc(-c3ccccc3)oc2c1)Nc1ccccc1`, the growth was 99.1%.
`O=C1c2cc(I)ccc2Oc2cc([N+](=O)[O-])ccc2N1c1ccc(Cl)cc1F`: the growth was 72.3%.
As for `Nc1ccc(-c2nn3c(CCC(=O)c4nc5ncccc5[nH]4)nnc3s2)c(O)c1`, the growth was 70.9%.
`COc1c(B(O)O)cccc1-c1nc2ccc3[nH]ncc3c2c2c1C1CCC2C1` (stereo not drawn): the growth is 76.1%.
Same read-out and setting: then `Oc1c(CN2CCN(c3ccccc3F)CC2)cc(Br)c2cccnc12`, with -34.1% (active).
Regarding `O=C(Nc1ccc(F)cc1F)c1cc(Br)ccc1O`, the growth was 15.5%.
The same measure, in the same setting: the same measure for `O=C(Nc1ccc(N2CCNCC2)cn1)c1[nH]ncc1Nc1ncnc2sccc12`: 78.1%; for `O=C1c2ccc3c4c(ccc(c24)C(=O)N1CCCCO)C(=O)N(CCCCO)C3=O`: 86.2%; for `CC[C@]1(O)C[C@@H]2CN(CCc3c([nH]c4ccccc34)[C@@](C(=O)OC)(c3cc4c(cc3OC)N(C)[C@H]3[C@@](O)(C(=O)OC)[C@H](OC(=O)CCCBr)[C@]5(CC)C=CCN6CC[C@]43[C@@H]65)C2)C1`: 11.2%.
Still for that read-out and setting: the same measure for `Nc1ncnc(N)c1NC(=O)c1ccc(OCc2ccccc2)cc1`: 106%; for `O=c1oc2ccc(Cl)cc2c(=O)n1-c1ccc(F)cc1F`: 16.2%.
